# According to PubChem BioAssay AID1030 (National Center for Advancing Translational Sciences (NCATS), 2008):
# About 16,000 (7.3%) of roughly 220,000 compounds were called active. Not shown: some 25% with an inconclusive outcome. The sample holds actives, similar compounds and a random draw of the others, so the mix is not that of the screen. Unmarked numbers belong to inactive results. Calls follow the shape of the dose curve; as a rule, active = well fitted inhibition curve with a large enough effect (not every such curve was filed as active); inconclusive = small, poorly fitted or top-dose-only effect, or another doubt; inactive = no such curve, though single readings can be large or run the other way.
# Target: Aldehyde dehydrogenase 1A1 (Homo sapiens) (UniProt P00352)
# Experiment: qHTS Assay for Inhibitors of Aldehyde Dehydrogenase 1 (ALDH1A1);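 as to activity, negative = inhibition: plate controls were no enzyme wells and a reference inhibitor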
# Settings: Purified ALDH1A1, NADH fluorescence, propionaldehyde substrate; series mostly up to 75.3 µM; activity, negative = inhibition: at the top concentration
# Potency is read from the fitted curve at half-maximal effect.
# Chain of Aldehyde dehydrogenase 1A1 (Homo sapiens) (P00352 whole entry, looked up): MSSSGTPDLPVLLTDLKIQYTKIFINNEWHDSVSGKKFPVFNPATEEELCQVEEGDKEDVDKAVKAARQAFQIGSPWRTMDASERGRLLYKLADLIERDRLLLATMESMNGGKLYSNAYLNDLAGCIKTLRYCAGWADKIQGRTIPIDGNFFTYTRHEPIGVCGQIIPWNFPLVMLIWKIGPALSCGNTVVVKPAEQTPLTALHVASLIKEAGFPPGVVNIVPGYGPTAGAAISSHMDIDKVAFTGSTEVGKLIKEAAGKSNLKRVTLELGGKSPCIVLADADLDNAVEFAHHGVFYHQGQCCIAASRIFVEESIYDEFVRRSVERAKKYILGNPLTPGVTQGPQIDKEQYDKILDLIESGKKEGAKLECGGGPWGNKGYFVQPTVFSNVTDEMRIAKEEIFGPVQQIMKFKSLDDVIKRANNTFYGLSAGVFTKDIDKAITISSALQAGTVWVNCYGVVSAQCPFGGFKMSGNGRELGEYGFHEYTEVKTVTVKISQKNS
Compound,"activity, negative = inhibition [%]",Potency
S=C(Nc1ccc2c(c1)OCO2)N1CCCC1,-14.8,
CC(=O)N/N=C(\C)c1ccc(Br)cc1Br,12,
O=C(COC(=O)c1ccco1)NCc1ccc(Cl)cc1,14.6,
CCOc1ccc(C2C(C(=O)O)c3ccccc3C(=O)N2CCN2CCOCC2)cc1 (centres undefined),4.96,
O=C(Nc1cccnc1)c1ccc2c(c1)OCO2,3.17,
Cc1cc(Cl)ccc1C(=O)C1CCCN(C(=O)CCN2CCCO2)C1 (centres undefined),-15.5,
S=C(c1ccc(-c2ccccc2)o1)N1CCCCC1,,3.55 µM (active)
Cc1nc2ccccc2c2oc(C(=O)NCCCN3CCC(C)CC3)cc12,-1.82,
COC(=O)c1ccc(NC(=S)Nc2cccc(C)n2)cc1,-15,
Nn1c(Cc2cccc3ccccc23)nnc1SCC(=O)N1CC(=O)Nc2ccccc21,,17.8 µM (active)
Cc1ccc(C)c(NC(=S)NCC(c2cccnc2)N2CCOCC2)c1 (centres undefined),-2.08,
O=C(CSC(=S)N1CCCCC1)c1c(F)cccc1F,,12.6 µM (active)
Cc1cccc(C(=O)Nc2ccccc2C(=O)NCc2cccnc2)c1,3.55,
CCNc1ccc(C(=O)OCC(=O)N2c3ccccc3NC(=O)C2(C)C)cc1[N+](=O)[O-],,11.2 µM (active)
O=C1NC2(CCCCCC2)C(=O)N1CCS(=O)(=O)Oc1ccccc1,-2.26,
Cc1ccc(C)c(NC(CC(=O)c2ccccc2)C(=O)OCC(=O)c2cccs2)c1 (centres undefined),,7.08 µM (active)
CS(=O)(=O)N1CCc2cc(C(=O)Nc3ccccc3)ccc21,0.559,
Cc1nnsc1C(=O)Nc1cccc(Cl)c1C,3.33,
O=C(Nc1ccccc1Cl)/C(Cl)=C(\Cl)S(=O)c1ccccc1 (centres undefined),,10 µM (active)
COc1ccc(C(=O)NC(=S)NNC(=O)c2c(-c3ccccc3)noc2C)cc1,-11.2,
O=C(NNC1=C(C(=O)C(F)(F)F)CCC1)c1ccncc1,-7.96,
CN(C)S(=O)(=O)Oc1ccccc1C(=O)Nc1ccccc1Cl,8.77,
OCCC1CN(Cc2cccc(O)c2)CCN1CCc1ccccc1 (centres undefined),14.4,
O=[N+]([O-])c1ccc(N2CCSCC2)cc1O,-9.62,
CN(C)/C=C(/C(=O)c1ccccc1Cl)S(C)(=O)=O,10.3,

Compound,"activity, negative = inhibition [%]",Potency
COc1cccc(OCC(O)CN2CCN(CCO)CC2)c1 (centres undefined),-0.354,
O=c1c(-c2ccccc2)cnc2n1CCS2,4.15,
COc1ccc(/C=N/NC(=O)c2ccc(Cl)cc2)cc1COC(C)=O,7.34,
CCc1ccc(C(=O)OCC(=O)NCC(F)(F)F)cc1,-2.12,
Cc1ccccc1C(=O)OC1OC(=O)C(Cl)=C1Nc1ccccc1 (centres undefined),-17.1,
Cc1cc(C(=O)COC(=O)C2CC2)c(C)n1-c1ccc(F)cc1,-3.14,
COc1ccc(C2OCC3(CO2)SC(=O)NC3=O)cc1OC (centres undefined),2.24,
Cc1cc(C(=O)NNC(=O)CCC2CCCCC2)c(C)o1,-3.14,
COc1ccc(-n2c(SCC(=O)Nc3sc4c(c3C#N)CCCC4)nnc2-c2ccc(O)cc2)cc1,1.64,
CC(C)CC[n+]1ccn(C2=C([O-])c3ccccc3C(=O)/C2=N\S(=O)(=O)c2ccccc2)c1,,8.91 µM (active)
COc1cccc(OC)c1C(=O)Nc1ccc(N2CCCCC2)cc1,-1.34,
CN(C)S(=O)(=O)c1cccc(NC(=S)N/N=C/C(=O)c2ccccc2)c1,,8.91 µM (active)
Cc1ccc(SCC(=O)c2sc(-c3ccccc3)nc2C)cc1,-4.02,
CN(CCc1cn[nH]c1)C(=O)CC1C(=O)NCCN1Cc1cccc(Oc2ccccc2)c1 (centres undefined),-9.91,
CC(=O)c1ccc(NC(=O)N[C@@H](Cc2ccccc2)C(=O)O)cc1,5,
CCCCn1c(=S)[nH]c2ccccc2c1=O,-7.63,
O=C(c1cccs1)N(C(=O)c1cccs1)c1ccccn1,-0.508,
CC(=O)OC(COc1ccc(F)cc1)Cn1cnc2ccccc21 (centres undefined),5.28,
Cc1noc(C)c1S(=O)(=O)Nc1ccc(C(=O)N2CCN(c3ccc(F)cc3)CC2)cc1,20.4,
CCOc1ccc(OCc2cccc(C(=O)N(CC)CC)c2)cc1,-11.7,
COc1ccccc1N1CCN(C(=O)CSc2nnc(-c3ccoc3C)o2)CC1,,1.58 µM (active)
COc1ccc(OCCCn2cccc2/C=C2/C(=N)N3OC(C)=CC3=NC2=O)cc1,-8.86,
NCCCC[C@@H]1NC(=O)[C@H](CCC(=O)O)NC(=O)c2cc([N+](=O)[O-])cc(I)c2NCC[C@@H](C(N)=O)NC1=O,-5.03,
CC(CC(=O)N1CCN(c2ccccc2)CC1)c1ccccc1 (centres undefined),13.1,
O=C1OC(/C=C/c2ccccc2)=NC/1=C/c1ccco1,,11.2 µM (active)

Compound,"activity, negative = inhibition [%]",Potency
O=[N+]([O-])c1ccccc1NCc1ccc(Cl)cc1,4.53,
CNC(=S)N1CCN(c2ccccn2)CC1,3.36,
CSc1nc(C)cc(SC(C(C)=O)C(=O)Nc2ccccc2)n1 (centres undefined),,15.8 µM (active)
O=C(c1cccc(C(=O)N2CCN(c3ccc(F)cc3)CC2)c1)N1CCN(c2ccc(F)cc2)CC1,2.51,
COc1ccc(S(=O)(=O)NCC2CCCN(C(=O)c3occc3C)C2)cc1 (centres undefined),,4.47 µM (active)
Cc1nc([N+](=O)[O-])nn1C12CC3CC(CC(Br)(C3)C1)C2,,8.91 µM (active)
Cc1ccc(C(=O)N/N=C\c2cc(Br)c(Br)o2)cn1,-1.22,
O=C(CCN1C(=O)/C(=C/c2cccs2)SC1=S)NNC(=O)c1cccc(O)c1,1.24,
CC(Nc1ccccc1)c1cccnc1 (centres undefined),7.63,
Clc1cccc(N=C2NN=C(c3ccc4c(c3)OCCO4)CS2)c1,,28.2 µM (active)
CCN(CC)C(=O)Oc1ccc(Br)cc1C(=O)Nc1ccc(F)c(Cl)c1,4.26,
CCOC(=O)N1CCN(C(=O)c2cn(C)c3ccc(S(=O)(=O)N4CCCC4)cc3c2=O)CC1,-12.2,
Cn1c2ccccc2c(=O)c2c(O)cccc21,-8.54,
S=c1[nH]ccn1-c1ccc(Cl)cc1,-9.08,
COCCn1c(CN(Cc2ccccc2)Cc2ccccc2)nc2c1c(=O)n(C)c(=O)n2C,-31.3,
COC(=O)c1ccc(NC(=O)CSc2nnc(Cc3cccn3C)n2-c2ccc(F)cc2)cc1,,22.4 µM (active)
OC(CNCc1ccc(Cl)c(Cl)c1)c1ccccc1 (centres undefined),3.1,
Cc1ccc(C(=O)OC2CCCN(C)C2)cc1 (centres undefined),7.18,
C/C(=N\N)c1c(-c2ccccc2)c2cc(Br)ccc2[nH]c1=O,0.869,
COc1cc(C(=O)OCc2ccc([N+](=O)[O-])cc2)cc(OC)c1OC,7.71,
Cc1c(N=Nc2ccc(N(C)C)cc2)c(=O)n(-c2ccccc2)n1C,-13.2,
COc1ccc(N2C(=O)/C(=C\c3ccco3)N=C2SCC(N)=O)cc1Cl,-13.6,
Cc1cc(C)cc(NC(=O)CSc2ccccc2)c1,-1.77,
COc1ccc2c(c1)c(=O)c(C(=O)c1ccc(Cl)cc1)cn2CC(=O)Nc1ccc(F)cc1,-1.25,
